Shown are actives, neighbours in structure and some others; about 1.4% of the full set was active somewhere.
TNAP act DEA: human TNAP enzyme activators, primary screen, biochemical, luminescent, intermediate phosphate acceptor level; AID 813, 2007; activation factor at 20 µM; purified TNAP, CDP-star luminescence, 100 mM DEA, 30 min; active compounds read high; scale: 0 levamisole-inhibited, 1 vehicle-only enzyme; Alkaline phosphatase, tissue-nonspecific isozyme (Homo sapiens), P05186; 64,000 tested, under 10 active;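 active = activation factor of at least 2 at 20 µM, relative to controls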
Target sequence (P05186 whole entry, looked up): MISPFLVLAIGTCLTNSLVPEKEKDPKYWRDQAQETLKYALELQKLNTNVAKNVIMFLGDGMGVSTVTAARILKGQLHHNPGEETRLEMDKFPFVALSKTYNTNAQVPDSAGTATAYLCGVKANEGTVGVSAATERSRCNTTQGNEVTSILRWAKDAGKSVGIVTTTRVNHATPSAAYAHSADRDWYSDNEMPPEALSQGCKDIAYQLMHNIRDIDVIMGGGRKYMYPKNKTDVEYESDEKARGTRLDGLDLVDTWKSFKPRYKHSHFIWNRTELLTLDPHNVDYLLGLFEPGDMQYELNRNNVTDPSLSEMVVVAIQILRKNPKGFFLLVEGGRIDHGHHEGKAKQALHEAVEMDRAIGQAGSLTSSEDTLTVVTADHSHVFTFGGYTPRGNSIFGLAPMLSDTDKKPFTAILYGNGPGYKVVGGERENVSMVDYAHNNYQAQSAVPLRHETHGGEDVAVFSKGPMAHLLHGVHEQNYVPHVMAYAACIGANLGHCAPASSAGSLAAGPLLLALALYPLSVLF
SKBR3 24h inh: SK-BR-3 proliferation inhibitors, primary screen, cell-based, human, 24 h | SK-BR-3 viability, CellTiter-Glo ATP luminescence; active compounds read low | 41,000 compounds, 0.47% hits | viability, % at 10 µM;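 active = viability at or below the median of all test compounds minus 3 SD, in both replicates if run twice, cut at about 45% in these data; inconclusive = duplicate replicates that disagree with each other; inactive = viability above that cutoff in every replicate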;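 also: 100% = median untreated cell wells and 0% = median positive control drug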
E coli RNAP: E. coli RNAP inhibitors, biochemical; DNA-directed RNA polymerase subunit beta (Escherichia coli (strain K12)), P0A8V2; E. coli RNA polymerase, fluorescence transcription assay; inhibition, %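 (tested at 10 µM)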; 62,000 compounds, 0.2% hits; AID 559, 2006; in the data active = inhibition above about 20%;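 also: 0% = enzyme without compound and 100% = no enzyme blank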
HER2 expr 66K: inhibitors of Her2 protein expression, primary screen, SKBR-3 cells, AlphaScreen, 66K library. Receptor tyrosine-protein kinase erbB-2 (Homo sapiens), P04626. SKBR-3 HER2 protein level, 18-24 h; active compounds read low. HER2 level % of control, % at 10 µM. 65,000 compounds, 0.69% hits;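 active = HER2 level under 5% of the carrier-only control; inconclusive = no clear call, values can overlap the other calls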;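 also: 100% = DMSO carrier and 0% = 500 nM PU-H71 HSP90 inhibitor; lower value means stronger loss of Her2 protein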
BAP1 inh: inhibitors of BAP1 deubiquitinase, primary screen, biochemical, Ub-AMC fluorescence, kinetic; 72,000 compounds, 0.48% hits; recombinant BAP1, Ub-AMC hydrolysis fluorescence kinetic; active compounds read low; calls only at 20 µM;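 active = activity remaining at or below 50% of control, provided the compound also passes the data quality filters; inactive = the rest, including low values that fail the filters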;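 also: 100% = DMSO wells rate and 0% = substrate alone blank rate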
BAP1 inh conf: BAP1 deubiquitinase inhibitors, hit retest, confirmation, orthogonal assay, biochemical, Ub-ethyl ester substrate, HPLC readout. % of control activity, % at 20 µM. purified BAP1, Ub-ethyl ester hydrolysis; active compounds read low. 310 compounds, 8% hits. shares compounds with BAP1 inh;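 active = percent of control activity at or below 60%; inconclusive = HPLC trace unusable from injection failure or solvent front hiding peaks; inactive = the rest, plus ubiquitin peak ratio over a set limit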
Starred values were filed as active, the others as inactive; i = inactive; ? = inconclusive; / = not tested or not shown; + = active, no number.

SMILES	TNAP act DEA	SKBR3 24h inh	E coli RNAP	HER2 expr 66K	BAP1 inh	BAP1 inh conf
O=C(c1cccs1)N1CCC(c2ccccc2)C1 (configuration not stated)	0.9	82	14	89	i	/
c1ccc(-n2cnnc2SCc2nc3ccccc3s2)cc1	0.9	/	4	92	+	111
CCc1nc(N2CCCC(C)C2)c2oc3ccccc3c2n1 (configuration not stated)	0.9	88	4	87	+	93
O=C(Nc1ccccc1O)c1cc(S(=O)(=O)N2CCOCC2)c(Cl)cc1Cl	1.1	/	7	82	i	/
COc1ccccc1-c1c(C)nn2c(N3CCN(c4ccccc4OC)CC3)cc(C)nc12	0.9	/	4	75	+	105
CCCc1ccc(Oc2cn[nH]c2-c2ccc(O)c(C)c2O)cc1	1	151	6	46	+	59*
Cc1ccc2cc(CN(Cc3ccc4c(c3)OCO4)Cc3nnnn3Cc3ccco3)c(=O)[nH]c2c1C	0.9	87	6	64	+	94
O=C(c1cc2ccccc2o1)c1cccs1	0.8	92	/	59	i	/
CCCCCCn1c(-c2ccco2)nc2oc3cc(OC)ccc3c(=O)c2c1=O	0.9	76	/	63	+	132
COc1cccc(-c2csc(N3CCN(S(=O)(=O)c4ccc(F)cc4)CC3)n2)c1	0.9	101	7	77	+	84
Cc1ccc(-c2nc3s/c(=C\c4ccco4)c(=O)n3n2)cc1	0.9	107	5	75	+	55*
COc1ccc(C(c2nnnn2Cc2ccc(F)cc2)N2CCN(c3ccccc3)CC2)cc1 (configuration not stated)	0.9	83	10	68	i	/
N#Cc1c(NC(=O)CCN2C(=O)c3ccccc3C2=O)oc(-c2ccccc2)c1-c1ccccc1	1	/	3	85	+	50*
O=C(c1ccccc1Cl)N1CCCc2ccccc21	/	/	/	/	i	/
Cc1ccc(NC(=O)N2CCC(C(=O)NCCC3=CCCCC3)CC2)cc1	0.9	94	-4	103	+	67
CCCOC(=O)c1cccc(NC(=O)c2c(OC)cccc2OC)c1	/	/	/	/	i	/
Cc1cc(C)c(NC(=O)COc2ccc(Br)cc2)c(C)c1	/	/	/	/	i	/
Cn1c(NCC(O)c2ccccc2)nc2c1c(=O)n(Cc1ccc(Cl)c(Cl)c1)c(=O)n2C (configuration not stated)	0.9	83	11	49	i	/
O=C(c1cccs1)c1ccc(-c2cccs2)s1	0.9	130	4	-2.5*	+	139
CC(C)C(N)C(=O)N1CCOCCOCCOCC1 (configuration not stated)	/	/	/	/	i	/
O=C(CC(=O)c1ccccc1)C(=O)Nc1ccc(Cl)cc1	/	/	/	/	i	/
CCC(C)C(=O)Nc1nnc(-c2cccs2)s1 (configuration not stated)	1	85	4	86	+	92
CCOc1cc2[nH]c(=O)n(Cc3cccc(OC)c3)c(=O)c2cc1OCC	1	/	3	65	+	104
CCC(C)(C)n1nnnc1CN(Cc1cc2cc(OC)ccc2[nH]c1=O)C1CCCC1	0.9	/	7	131	+	130
N#Cc1nc(-c2cccc3ccccc23)oc1NCCN1CCOCC1	0.9	97	-11	138	/	/
SMILES	TNAP act DEA	SKBR3 24h inh	E coli RNAP	HER2 expr 66K	BAP1 inh	BAP1 inh conf
COc1ccc(NC(=O)CSc2ccncc2)c([N+](=O)[O-])c1	/	/	/	/	i	/
Cc1cc2n(n1)C(c1ccco1)Nc1ccccc1-2 (configuration not stated)	1	87	5	87	+	98
O=C(Nc1nc(-c2nc3ccccc3s2)cs1)c1ccc(S(=O)(=O)N2CCOCC2)cc1	0.9	70	10	74	+	109
CCOC(=O)COc1nc(C)c(Br)c(OC)n1	1	108	6	87	+	71
Cc1ccc2[nH]c(=O)c(C(c3nnnn3CCc3ccccc3)N3CCOCC3)cc2c1 (configuration not stated)	0.8	84	3	92	+	90
Cc1ccc(C(=O)Nc2ccccc2C(=O)O)cc1S(=O)(=O)Nc1cccc(Cl)c1	/	/	/	/	i	/
Cc1ccc(OC(=O)c2ccc(C)c(S(=O)(=O)N3CCOCC3)c2)c(-n2nc3ccccc3n2)c1	/	/	/	/	i	/
O=C(c1ccccc1)C(CCC(CN1CCOCC1)C(=O)c1ccccc1)CN1CCOCC1 (configuration not stated)	0.9	100	9	99	i	/
O=C(OCCCN1C(=O)c2cccc3c(N4CCCCC4)ccc(c23)C1=O)c1ccccc1[N+](=O)[O-]	/	/	/	/	i	/
CCCc1cc(=O)oc2cc(C)c(CN3CCCC3)c(O)c12	0.9	96	3	89	+	116
CCCCOC(=O)C1=C(C)NC2=C(C(=O)CC(C)(C)C2)C1c1cc2c(cc1[N+](=O)[O-])OCO2 (configuration not stated)	/	/	/	/	i	/
CCCc1ccc(Oc2c(-c3ccc(O)c(C)c3O)n[nH]c2C)cc1	1.1	86	1	84	+	64
CC(=O)OC1c2c(ccc3ccc(=O)oc23)OC(C)(C)C1OC(=O)CC(C)C (configuration not stated)	0.9	101	7	107	+	99
COc1ccc(Br)cc1/C=c1\sc2nc(-c3ccco3)nn2c1=O	1	70	0	66	+	75
CC1=C(C(=O)OC2CCCC(C)C2)C(c2ccccc2Cl)NC(=O)N1 (configuration not stated)	/	/	/	/	i	/
COc1ccccc1C(c1nnnn1CCc1ccccc1)N1CCN(c2ccccc2)CC1 (configuration not stated)	0.9	95	11	172	+	89
O=C(CCCNS(=O)(=O)c1cccc2nsnc12)N1CCCCC1	0.9	79	-1	80	i	/
CSc1nc2c(cnn2-c2ccc(C)c(C)c2)c(=O)[nH]1	0.9	/	1	38	+	?
CCOC(=O)c1[nH]cnc1C(=O)O	0.9	84	10	107	i	/
C=CCn1c(-c2cc(OC)c(OC)c(OC)c2)n[nH]c1=S	0.9	101	-2	95	+	87

Assay outcomes deposited in PubChem by several laboratories.
